Inconclusive results are not listed. The source made the active and inactive calls. Calls come from the whole dose curve.
target: Vitamin D3 receptor (Homo sapiens) (UniProt P11473); experiment: qHTS assay to identify small molecule agonists of the vitamin D receptor (VDR) signaling pathway (AID 743222); settings: HEK293T VDR-UAS-bla, beta-lactamase FRET ratio, 16 h; series mostly up to 63.5 µM; activation: at the top concentration
Description: National Center for Advancing Translational Sciences [NCATS]
NIH Chemical Genomics Center [NCGC]
U.S. Environmental Protection Agency [EPA]
National Institutes of Environmental Health Sciences [NIEHS]
National Toxicology Program [NTP]
U.S. Food and Drug Administration [FDA]
The vitamin D receptor (VDR), a member of nuclear hormone receptor superfamily, plays a critical role in calcium homeostasis and bone metabolism. It is also involved in cell differentiation and growth, and thrombogenicity.
Tox21 Assay Protocol Summary:
VDR-bla cells were dispensed at 2,000 cells/6 uL/well into black wall/clear-bottom 1536-well plates using a Multidrop Combi (Thermo Fisher Scientific, Waltham, MA) dispenser. After the assay plates were incubated at a 37C and 5% CO2 for 4 h, 23 nL of compounds dissolved in DMSO, positive controls or DMSO only was transferred to the assay plate by a Pintool station (Kalypsys, San Diego, CA). The plates were incubated at 37C and 5% CO2 for 16 h. After 1 uL of LiveBLAzerTM B/G FRET substrate was added using a Bioraptr Flying Reagent Dispenser (FRD) workstation (Beckman Coulter, Indianapolis, IN, USA), the plates were incubated at room temperature for 2 h, and fluorescence intensity was measured by an Envision plate reader (PerkinElmer, Shelton, CT).
% is set by controls: 0 for no effect and ±100 for the full control effect.

Chain of Vitamin D3 receptor (Homo sapiens) (P11473 whole entry, looked up): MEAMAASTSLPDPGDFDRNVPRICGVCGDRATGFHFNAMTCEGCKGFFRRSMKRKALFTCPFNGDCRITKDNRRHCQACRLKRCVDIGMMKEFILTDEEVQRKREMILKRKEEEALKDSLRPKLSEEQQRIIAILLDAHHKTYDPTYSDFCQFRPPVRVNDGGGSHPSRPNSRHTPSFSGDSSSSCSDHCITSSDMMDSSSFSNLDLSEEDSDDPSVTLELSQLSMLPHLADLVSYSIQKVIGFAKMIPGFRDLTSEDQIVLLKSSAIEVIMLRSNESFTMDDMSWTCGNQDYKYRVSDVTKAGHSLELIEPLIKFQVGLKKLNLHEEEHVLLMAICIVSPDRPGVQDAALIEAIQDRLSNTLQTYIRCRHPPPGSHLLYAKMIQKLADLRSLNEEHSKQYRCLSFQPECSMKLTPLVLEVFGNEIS

Question: For `CCCCN(CC)c1c([N+](=O)[O-])cc(C(F)(F)F)cc1[N+](=O)[O-]`, which outcome is on record?
Answer: Its outcome is “inactive”.

Question: How did the outcome turn out when `Nc1cccnc1` was run?
Answer: Its outcome is “inactive”.

Question: How did the outcome turn out when `O=Cc1ccco1` was run?
Answer: The outcome was “inactive”.

Question: With `CCCCCCCCCCCOC(=O)c1ccccc1C(=O)OCCCCCCCCCCC` as the compound, how does the outcome read?
Answer: Its outcome is “inactive”.

Question: Which “activation” value does the source give for `CCCCCc1cc(O)cc(O)c1` here?
Answer: The value was -12.2% [at 81.1 µM] (inactive).

Question: How did the outcome turn out when `NC(=S)Nc1ccccc1` was run?
Answer: Its outcome is “inactive”.

Question: Which “activation” value does the source give for `CCCCNC(=O)n1c(NC(=O)OC)nc2ccccc21` here?
Answer: The value was 6.03% (inactive).

Question: Which outcome does the source give for `CN(C)C(=O)Nc1ccc(Cl)cc1` here?
Answer: Its outcome is “inactive”.

Question: For `COP(=O)(OC)OC`, which outcome is on record?
Answer: The outcome was “inactive”.

Question: How did the outcome turn out when `CCOP(=S)(OCC)O/N=C(\C#N)c1ccccc1` was run?
Answer: Its outcome is “inactive”.

Question: How did the outcome turn out when `O=P(O)(O)CCCl` was run?
Answer: Its outcome is “inactive”.

Question: `c1nc[nH]n1` was tested. Which outcome did it give?
Answer: The outcome was “inactive”.

Question: Which outcome does the source give for `Cc1ccc(OP(=O)(Oc2ccc(C)cc2)Oc2ccc(C)cc2)cc1` here?
Answer: Its outcome is “inactive”.

Question: With `CCCCCCCCC(=O)NCc1ccc(O)c(OC)c1` as the compound, how does the “activation” value read?
Answer: Its value is 5.13% (inactive).

Question: For `CC(O)CCO` (stereo not given), which outcome is on record?
Answer: Its outcome is “inactive”.

Question: `c1ccc(N=Nc2ccccc2)cc1` was tested. Which outcome did it give?
Answer: Its outcome is “inactive”.

Question: How did the outcome turn out when `Nc1ccc(-c2ccc(N)c(N)c2)cc1N` was run?
Answer: Its outcome is “inactive”.

Question: `O=C(Nc1ccc(Br)cc1)c1cc(Br)cc(Br)c1O` was tested. Which “activation” value did it give?
Answer: Its value is -17.8% (inactive).

Question: How did the outcome turn out when `CCCCOCCOP(=O)(OCCOCCCC)OCCOCCCC` was run?
Answer: The outcome was “inactive”.

Question: How did the “activation” value turn out when `O=P(Oc1ccccc1)(Oc1ccccc1)Oc1ccccc1` was run?
Answer: Its value is 1.41% (inactive).

Question: `Oc1c(Cl)c(Cl)c(Cl)c(Cl)c1Cl` was tested. Which “activation” value did it give?
Answer: The value was -7.46% (inactive).

Question: How did the “activation” value turn out when `CCC(CC)Nc1c([N+](=O)[O-])cc(C)c(C)c1[N+](=O)[O-]` was run?
Answer: The value was -10.7% (inactive).

Question: How did the outcome turn out when `CCC(C)(C)c1ccc(O)cc1` was run?
Answer: The outcome was “inactive”.

Question: How did the outcome turn out when `c1ccc(NNc2ccccc2)cc1` was run?
Answer: Its outcome is “inactive”.

Question: With `CC1(C)C(C=C(Cl)Cl)C1C(=O)OC(C#N)c1cccc(Oc2ccccc2)c1` (stereo not given) as the compound, how does the outcome read?
Answer: The outcome was “inactive”.

Question: With `COc1ccc(C=O)cc1` as the compound, how does the outcome read?
Answer: Its outcome is “inactive”.

Question: For `COc1ccc(C(CN(C)C)C2(O)CCCCC2)cc1` (stereo not given), which outcome is on record?
Answer: Its outcome is “inactive”.

Question: With `Cc1cc(C)cc(C)c1` as the compound, how does the outcome read?
Answer: Its outcome is “inactive”.

Question: `CC(C)=CC1C(C(=O)OCc2coc(Cc3ccccc3)c2)C1(C)C` (stereo not given) was tested. Which “activation” value did it give?
Answer: Its value is -0.842% (inactive).

Question: Which outcome does the source give for `COC(=O)c1sccc1S(=O)(=O)NC(=O)Nc1nc(C)nc(OC)n1` here?
Answer: The outcome was “inactive”.

Question: For `CC(C)(C)c1ccccc1O`, which outcome is on record?
Answer: The outcome was “inactive”.

Question: With `C=C(C)C(=O)OCC1CO1` (stereo not given) as the compound, how does the outcome read?
Answer: The outcome was “inactive”.

Question: Which outcome does the source give for `CNC(=O)N(C)c1nnc(C(C)(C)C)s1` here?
Answer: Its outcome is “inactive”.

Question: For `Cc1ccc(N)c(N)c1`, which outcome is on record?
Answer: Its outcome is “inactive”.

Question: For `O=[N+]([O-])c1c(Cl)c(Cl)c(Cl)c(Cl)c1Cl`, which “activation” value is on record?
Answer: Its value is -6.55% (inactive).

Question: `Cc1cccc(N)c1N` was tested. Which “activation” value did it give?
Answer: The value was -14.7% (inactive).

Question: Which outcome does the source give for `Oc1ccc(-c2ccccc2)cc1` here?
Answer: Its outcome is “inactive”.

Question: Which outcome does the source give for `Nc1c(Cl)cc([N+](=O)[O-])cc1Cl` here?
Answer: Its outcome is “inactive”.

Question: Which outcome does the source give for `Clc1nc(Cl)nc(Cl)n1` here?
Answer: The outcome was “inactive”.

Question: `Nc1ccncc1` was tested. Which “activation” value did it give?
Answer: The value was -2.3% [at 81.1 µM] (inactive).

From PubChem BioAssay (Tox21)
